Test results: the supplement of paper PMC11732987, “Enantioselective OTUD7B fragment discovery through chemoproteomics screening and high-throughput optimisation” (Communications Chemistry, 2025)

Key:
Assay in all cases: log2 ratio of Biotin-Ahx-Ub-VS probe labelling (fragment/DMSO); higher = less target engagement (more negative = stronger competition), active = hit call of the paper (q ≤ 0.05, log2 ratio ≤ -1)
Conditions in all cases: compound concentration: 200 uM; treatment time: 3 h
USP34 = USP34 (UniProt Q70CQ2)
Outline: (§1)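 Global-median-normalised Spectronaut label-free quantities were compared by unpaired t-test, and values are average log2 ratios of fragment over vehicle. Only proteins with ≥2 unique peptides were used. HEK293T lysate (495 µg per sample) was treated in triplicate with fragment at 200 µM or vehicle for 3 h and then with Biotin-Ahx-Ub-VS at 0.5 µM final for 1 h. Labelled DUBs were then NeutrAvidin-enriched, digested with LysC and trypsin, and run by diaPASEF LC-MS/MS.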

USP36 = molecular target: T1, USP36 (UniProt Q9P275)
T1 sequence (whole entry): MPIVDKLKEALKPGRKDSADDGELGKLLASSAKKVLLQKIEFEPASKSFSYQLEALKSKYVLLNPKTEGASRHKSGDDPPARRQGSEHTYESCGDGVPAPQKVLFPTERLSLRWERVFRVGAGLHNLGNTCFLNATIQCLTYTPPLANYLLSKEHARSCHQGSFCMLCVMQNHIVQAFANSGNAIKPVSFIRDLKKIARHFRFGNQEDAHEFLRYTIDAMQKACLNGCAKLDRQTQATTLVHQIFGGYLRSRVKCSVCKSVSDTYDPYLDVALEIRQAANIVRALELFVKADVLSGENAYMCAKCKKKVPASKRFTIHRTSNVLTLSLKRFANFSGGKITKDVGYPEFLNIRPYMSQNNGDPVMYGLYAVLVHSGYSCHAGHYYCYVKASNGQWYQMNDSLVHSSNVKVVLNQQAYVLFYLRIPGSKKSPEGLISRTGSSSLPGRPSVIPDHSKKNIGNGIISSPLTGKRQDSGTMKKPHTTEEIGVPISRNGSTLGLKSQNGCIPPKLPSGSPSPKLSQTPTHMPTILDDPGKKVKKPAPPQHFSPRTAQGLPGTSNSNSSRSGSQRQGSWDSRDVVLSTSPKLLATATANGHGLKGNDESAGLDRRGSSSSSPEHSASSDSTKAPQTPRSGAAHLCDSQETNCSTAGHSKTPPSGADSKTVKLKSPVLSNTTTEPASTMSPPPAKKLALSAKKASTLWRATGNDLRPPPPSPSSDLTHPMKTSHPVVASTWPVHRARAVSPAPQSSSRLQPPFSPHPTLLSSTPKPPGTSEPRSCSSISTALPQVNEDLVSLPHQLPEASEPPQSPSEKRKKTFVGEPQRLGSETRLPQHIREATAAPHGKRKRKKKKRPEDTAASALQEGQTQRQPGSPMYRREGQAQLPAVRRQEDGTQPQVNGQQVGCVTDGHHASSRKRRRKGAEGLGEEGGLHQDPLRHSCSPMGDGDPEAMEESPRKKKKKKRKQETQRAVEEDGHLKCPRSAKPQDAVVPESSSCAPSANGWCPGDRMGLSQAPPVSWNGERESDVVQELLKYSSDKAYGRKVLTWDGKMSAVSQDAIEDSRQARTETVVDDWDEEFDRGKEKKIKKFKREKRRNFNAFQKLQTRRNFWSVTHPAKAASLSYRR
Outline: as §1

USP38 = molecular target: T2, USP38 (UniProt Q8NB14)
T2 sequence (whole entry): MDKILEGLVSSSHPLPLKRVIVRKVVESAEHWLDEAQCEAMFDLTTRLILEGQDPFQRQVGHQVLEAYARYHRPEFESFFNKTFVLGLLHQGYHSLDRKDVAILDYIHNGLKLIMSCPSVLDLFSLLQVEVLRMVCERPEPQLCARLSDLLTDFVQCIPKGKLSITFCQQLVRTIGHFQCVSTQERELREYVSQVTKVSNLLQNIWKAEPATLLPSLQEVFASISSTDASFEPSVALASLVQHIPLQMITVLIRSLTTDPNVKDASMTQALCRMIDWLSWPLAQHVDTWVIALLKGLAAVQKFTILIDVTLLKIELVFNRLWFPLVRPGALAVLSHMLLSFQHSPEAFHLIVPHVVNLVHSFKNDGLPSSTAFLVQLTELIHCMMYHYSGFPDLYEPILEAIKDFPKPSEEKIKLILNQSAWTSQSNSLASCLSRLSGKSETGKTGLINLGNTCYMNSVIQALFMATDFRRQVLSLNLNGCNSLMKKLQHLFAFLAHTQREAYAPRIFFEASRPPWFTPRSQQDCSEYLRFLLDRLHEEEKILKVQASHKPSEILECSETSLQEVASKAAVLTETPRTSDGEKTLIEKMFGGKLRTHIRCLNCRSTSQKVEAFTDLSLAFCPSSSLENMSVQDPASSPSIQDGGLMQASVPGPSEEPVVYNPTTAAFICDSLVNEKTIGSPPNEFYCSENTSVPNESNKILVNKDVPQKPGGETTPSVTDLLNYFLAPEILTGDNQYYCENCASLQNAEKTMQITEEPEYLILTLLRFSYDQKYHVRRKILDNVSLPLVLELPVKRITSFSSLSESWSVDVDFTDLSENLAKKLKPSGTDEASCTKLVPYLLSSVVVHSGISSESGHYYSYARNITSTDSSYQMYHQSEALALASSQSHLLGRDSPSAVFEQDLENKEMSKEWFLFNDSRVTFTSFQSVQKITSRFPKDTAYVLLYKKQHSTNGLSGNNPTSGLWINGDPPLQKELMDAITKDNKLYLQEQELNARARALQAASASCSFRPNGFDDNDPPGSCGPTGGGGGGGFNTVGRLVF
Outline: as §1

USP39 = molecular target: T3, USP39 (UniProt Q53GS9)
T3 sequence (whole entry): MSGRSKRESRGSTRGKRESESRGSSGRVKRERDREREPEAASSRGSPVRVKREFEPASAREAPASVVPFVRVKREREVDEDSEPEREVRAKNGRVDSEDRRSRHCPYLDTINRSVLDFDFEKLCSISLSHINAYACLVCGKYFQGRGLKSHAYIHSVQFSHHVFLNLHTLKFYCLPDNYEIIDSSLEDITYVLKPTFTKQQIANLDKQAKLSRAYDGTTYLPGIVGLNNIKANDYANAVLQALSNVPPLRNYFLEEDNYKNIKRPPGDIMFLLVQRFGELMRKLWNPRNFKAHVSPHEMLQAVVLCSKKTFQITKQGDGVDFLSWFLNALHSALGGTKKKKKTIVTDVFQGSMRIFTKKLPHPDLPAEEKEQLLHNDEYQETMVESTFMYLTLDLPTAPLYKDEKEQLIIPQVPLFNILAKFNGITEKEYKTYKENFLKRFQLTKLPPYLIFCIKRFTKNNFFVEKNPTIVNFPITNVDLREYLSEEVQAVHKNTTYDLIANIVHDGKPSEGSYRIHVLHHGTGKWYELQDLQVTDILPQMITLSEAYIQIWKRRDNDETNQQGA
Outline: as §1

USP4 = molecular target: T4, USP4 (UniProt Q13107)
T4 sequence (whole entry): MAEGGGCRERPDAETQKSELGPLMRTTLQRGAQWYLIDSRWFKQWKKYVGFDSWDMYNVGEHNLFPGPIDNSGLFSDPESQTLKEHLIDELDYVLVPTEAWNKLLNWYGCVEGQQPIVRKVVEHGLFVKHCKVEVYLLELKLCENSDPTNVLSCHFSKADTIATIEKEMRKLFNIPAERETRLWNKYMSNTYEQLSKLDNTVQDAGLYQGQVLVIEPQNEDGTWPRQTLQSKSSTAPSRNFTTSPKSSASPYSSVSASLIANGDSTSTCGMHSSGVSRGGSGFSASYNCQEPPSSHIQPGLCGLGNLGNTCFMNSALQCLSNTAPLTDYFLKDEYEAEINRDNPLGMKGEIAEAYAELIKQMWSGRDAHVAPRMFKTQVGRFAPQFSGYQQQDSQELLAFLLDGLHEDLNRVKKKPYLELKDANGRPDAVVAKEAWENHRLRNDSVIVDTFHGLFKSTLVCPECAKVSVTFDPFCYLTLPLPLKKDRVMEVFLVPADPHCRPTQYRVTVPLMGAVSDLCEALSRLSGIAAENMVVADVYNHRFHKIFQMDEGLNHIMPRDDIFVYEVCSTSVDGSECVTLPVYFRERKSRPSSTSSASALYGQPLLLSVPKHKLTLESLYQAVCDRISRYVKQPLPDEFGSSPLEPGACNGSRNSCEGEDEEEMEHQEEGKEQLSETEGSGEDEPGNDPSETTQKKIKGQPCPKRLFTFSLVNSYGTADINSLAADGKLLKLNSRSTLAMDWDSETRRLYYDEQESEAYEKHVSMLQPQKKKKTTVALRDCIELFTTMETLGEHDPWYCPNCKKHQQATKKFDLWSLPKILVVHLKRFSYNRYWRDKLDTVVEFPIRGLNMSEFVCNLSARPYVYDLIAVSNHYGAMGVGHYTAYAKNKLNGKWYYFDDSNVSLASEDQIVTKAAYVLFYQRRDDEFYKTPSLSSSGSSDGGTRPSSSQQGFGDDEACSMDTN
Outline: as §1

Measured: log2 ratio of Biotin-Ahx-Ub-VS probe labelling

USP34, sequence (Q70CQ2 whole entry, the tested form may be a part): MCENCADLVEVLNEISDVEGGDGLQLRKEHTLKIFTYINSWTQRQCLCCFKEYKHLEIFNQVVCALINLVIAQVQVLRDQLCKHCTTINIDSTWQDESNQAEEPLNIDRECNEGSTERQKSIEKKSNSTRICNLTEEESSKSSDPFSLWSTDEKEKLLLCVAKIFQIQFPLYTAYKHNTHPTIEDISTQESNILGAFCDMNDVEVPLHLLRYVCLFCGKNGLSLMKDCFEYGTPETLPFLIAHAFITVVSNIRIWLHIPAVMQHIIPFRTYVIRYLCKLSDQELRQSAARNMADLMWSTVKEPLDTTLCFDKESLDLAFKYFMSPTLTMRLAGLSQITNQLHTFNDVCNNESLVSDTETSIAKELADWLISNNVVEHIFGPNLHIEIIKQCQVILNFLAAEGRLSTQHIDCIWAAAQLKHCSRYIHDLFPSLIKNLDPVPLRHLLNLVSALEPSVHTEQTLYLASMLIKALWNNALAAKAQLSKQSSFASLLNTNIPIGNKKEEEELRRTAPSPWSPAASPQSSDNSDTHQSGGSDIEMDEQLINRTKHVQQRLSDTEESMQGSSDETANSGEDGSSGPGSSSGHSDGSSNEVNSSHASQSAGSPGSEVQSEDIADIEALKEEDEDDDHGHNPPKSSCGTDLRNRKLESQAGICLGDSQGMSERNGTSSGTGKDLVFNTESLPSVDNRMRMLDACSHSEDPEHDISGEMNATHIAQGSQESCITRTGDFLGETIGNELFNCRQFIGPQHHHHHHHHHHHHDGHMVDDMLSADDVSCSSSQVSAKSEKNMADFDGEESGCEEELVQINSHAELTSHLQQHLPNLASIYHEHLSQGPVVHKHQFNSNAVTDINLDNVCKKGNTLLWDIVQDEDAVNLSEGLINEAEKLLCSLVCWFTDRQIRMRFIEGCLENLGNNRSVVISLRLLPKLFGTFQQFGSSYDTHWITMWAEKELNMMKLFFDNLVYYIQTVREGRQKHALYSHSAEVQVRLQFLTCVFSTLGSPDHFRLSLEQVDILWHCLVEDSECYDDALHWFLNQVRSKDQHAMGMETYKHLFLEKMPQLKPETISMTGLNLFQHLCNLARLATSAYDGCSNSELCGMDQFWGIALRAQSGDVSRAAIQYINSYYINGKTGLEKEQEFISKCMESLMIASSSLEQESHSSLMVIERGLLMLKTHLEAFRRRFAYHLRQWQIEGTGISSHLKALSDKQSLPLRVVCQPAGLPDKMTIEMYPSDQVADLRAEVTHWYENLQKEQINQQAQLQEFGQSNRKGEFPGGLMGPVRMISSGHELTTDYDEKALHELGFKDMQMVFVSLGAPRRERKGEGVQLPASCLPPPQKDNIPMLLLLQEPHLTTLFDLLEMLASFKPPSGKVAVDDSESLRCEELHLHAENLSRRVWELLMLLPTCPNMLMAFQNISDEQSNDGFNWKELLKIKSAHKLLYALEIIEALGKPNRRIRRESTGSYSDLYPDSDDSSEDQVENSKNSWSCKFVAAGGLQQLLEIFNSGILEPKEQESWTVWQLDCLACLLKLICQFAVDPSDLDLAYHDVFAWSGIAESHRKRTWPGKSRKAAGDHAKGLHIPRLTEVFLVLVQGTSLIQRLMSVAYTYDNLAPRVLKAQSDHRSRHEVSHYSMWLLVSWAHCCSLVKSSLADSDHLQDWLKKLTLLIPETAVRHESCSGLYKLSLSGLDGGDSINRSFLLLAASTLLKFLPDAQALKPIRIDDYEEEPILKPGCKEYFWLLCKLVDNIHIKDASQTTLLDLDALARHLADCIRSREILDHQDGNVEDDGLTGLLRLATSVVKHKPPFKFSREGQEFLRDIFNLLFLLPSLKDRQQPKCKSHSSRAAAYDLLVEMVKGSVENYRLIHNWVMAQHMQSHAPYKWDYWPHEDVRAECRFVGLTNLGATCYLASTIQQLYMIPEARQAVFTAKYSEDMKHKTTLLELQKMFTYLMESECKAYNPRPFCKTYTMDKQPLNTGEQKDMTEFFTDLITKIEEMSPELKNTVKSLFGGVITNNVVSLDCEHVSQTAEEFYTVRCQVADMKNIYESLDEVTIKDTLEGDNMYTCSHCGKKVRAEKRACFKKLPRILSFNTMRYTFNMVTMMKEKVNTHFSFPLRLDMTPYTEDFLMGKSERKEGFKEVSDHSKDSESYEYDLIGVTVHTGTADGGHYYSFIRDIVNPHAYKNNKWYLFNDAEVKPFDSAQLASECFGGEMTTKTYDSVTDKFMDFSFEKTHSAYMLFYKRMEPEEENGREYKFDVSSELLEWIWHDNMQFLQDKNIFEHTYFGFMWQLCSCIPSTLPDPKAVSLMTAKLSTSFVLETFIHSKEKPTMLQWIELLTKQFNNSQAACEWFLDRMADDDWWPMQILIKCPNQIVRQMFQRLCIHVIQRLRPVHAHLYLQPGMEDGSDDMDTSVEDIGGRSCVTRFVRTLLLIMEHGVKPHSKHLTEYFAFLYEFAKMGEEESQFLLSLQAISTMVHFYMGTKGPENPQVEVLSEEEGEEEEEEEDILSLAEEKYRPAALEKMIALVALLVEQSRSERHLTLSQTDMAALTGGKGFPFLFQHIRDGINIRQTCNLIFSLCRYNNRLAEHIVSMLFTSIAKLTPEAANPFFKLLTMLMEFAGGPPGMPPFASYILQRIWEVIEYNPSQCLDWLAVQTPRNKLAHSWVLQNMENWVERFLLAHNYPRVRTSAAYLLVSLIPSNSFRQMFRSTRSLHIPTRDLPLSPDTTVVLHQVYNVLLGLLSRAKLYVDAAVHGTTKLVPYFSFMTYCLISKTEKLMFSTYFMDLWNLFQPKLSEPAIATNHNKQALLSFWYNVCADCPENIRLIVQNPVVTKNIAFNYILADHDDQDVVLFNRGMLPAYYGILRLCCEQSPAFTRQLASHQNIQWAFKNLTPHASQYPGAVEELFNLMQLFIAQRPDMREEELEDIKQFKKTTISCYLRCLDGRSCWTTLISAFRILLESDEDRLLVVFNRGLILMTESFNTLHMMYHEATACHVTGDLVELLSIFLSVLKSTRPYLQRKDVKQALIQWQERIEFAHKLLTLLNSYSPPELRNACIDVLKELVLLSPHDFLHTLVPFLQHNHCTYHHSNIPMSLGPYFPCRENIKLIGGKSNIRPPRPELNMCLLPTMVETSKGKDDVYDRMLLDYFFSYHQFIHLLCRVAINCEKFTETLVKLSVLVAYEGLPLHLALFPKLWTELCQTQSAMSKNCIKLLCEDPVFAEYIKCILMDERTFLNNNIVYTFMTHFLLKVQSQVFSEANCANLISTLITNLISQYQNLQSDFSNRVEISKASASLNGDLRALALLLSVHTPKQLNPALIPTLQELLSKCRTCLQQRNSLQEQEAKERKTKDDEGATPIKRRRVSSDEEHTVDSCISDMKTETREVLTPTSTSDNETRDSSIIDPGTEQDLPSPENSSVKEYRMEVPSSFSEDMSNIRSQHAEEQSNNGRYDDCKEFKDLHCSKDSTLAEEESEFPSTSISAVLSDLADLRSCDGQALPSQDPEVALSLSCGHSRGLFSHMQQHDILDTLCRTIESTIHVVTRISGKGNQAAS

Cc1nc(CC2CCN(C(=O)CCl)CC2)no1
inactive: USP34 -0.459 | USP36 -0.425 | USP38 -0.544 | USP39 0.344 | USP4 -0.686
